BCLXL inh: Bcl-xL (human) inhibition | AID 2129 | 320,000 compounds, 0.7% hits | inhibition, % at 10.9 µM | GST-Bcl-xL / FITC-Bim BH3 peptide fluorescence polarization;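 active means inhibition above the mean of all tested compounds plus 3 SD, cutoff set per campaign, cut at about 30% in these data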;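 further: inhibitors lower millipolarization by displacing the labeled peptide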
MEX-5 binding: C. elegans MEX-5 TCR-2 RNA binding activity; 300,000 compounds, 0.38% hits; activity score (negative = inhibition of binding), % at 10 µM; MEX-5/FITC-TCR2 RNA binding, fluorescence polarization; hits give low values; Q9XUB2;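 active means inhibition past about -25% in most replicates, and total fluorescence under double the plate's negative control median, limit read from the data; inconclusive means replicates evenly split on the limit, or fluorescence at least double controls; inactive means too little inhibition in most replicates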
MCL1-BIM inh: MCL1-BIM-BH3 interaction inhibition (human) | Q07820 | 320,000 compounds, 0.68% hits | GST-MCL1 / FITC-Bim-BH3 fluorescence polarization | inhibition, % at 10.9 µM;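 active means inhibition above the mean inhibition of all tested compounds plus 3 SD, set per campaign, cut at about 40% in these data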;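 further: higher means more loss of mP so more displacement of Bim peptide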
GLD-1 RNA inh: GLD-1-TGE RNA interaction inhibition (C. elegans); inhibition, % at 5.96 µM; 320,000 compounds, 0.44% hits; Q17339; purified GLD-1 + fluorescein TGE RNA, fluorescence polarization; AID 2280;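 active means percent inhibition above a per-plate cutoff, the plate mean of test compounds plus 3 SD, cut at about 30% in these data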
Target sequence (Q17339 whole entry, looked up): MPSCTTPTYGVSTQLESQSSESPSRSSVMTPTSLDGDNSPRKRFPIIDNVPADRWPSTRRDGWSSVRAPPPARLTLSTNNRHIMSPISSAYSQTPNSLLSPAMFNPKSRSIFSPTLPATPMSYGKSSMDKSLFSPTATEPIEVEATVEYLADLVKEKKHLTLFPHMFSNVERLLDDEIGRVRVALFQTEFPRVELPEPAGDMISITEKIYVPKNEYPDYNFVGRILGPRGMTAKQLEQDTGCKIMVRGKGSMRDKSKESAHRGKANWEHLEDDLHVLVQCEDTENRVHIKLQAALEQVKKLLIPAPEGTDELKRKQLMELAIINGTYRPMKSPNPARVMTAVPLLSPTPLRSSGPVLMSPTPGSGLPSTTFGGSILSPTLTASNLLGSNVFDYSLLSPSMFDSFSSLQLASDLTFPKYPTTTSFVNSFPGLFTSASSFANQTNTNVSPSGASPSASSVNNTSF
EBV gp42 block: EBV gp42 inhibition; inhibition, % (tested at 21.74 µM); 220,000 compounds, 0.42% hits; Q1HVG2; AID 1085; Fluorescence polarization binding assay, mP read-out; in the data active means inhibition above about 50%
Hits are given with their value; n = inactive; u = inconclusive; x = not tested or not shown. Only some compounds are listed: those with a hit (about 1.3% of all), similar ones and a draw of the others.

SMILES	BCLXL inh	MEX-5 binding	MCL1-BIM inh	GLD-1 RNA inh	EBV gp42 block
CCCCCn1c(N)c(-c2nc3ccccc3s2)c2c([N+](=O)[O-])nn(CC)c(=O)c21	n	n	n	n	n
O=C(O)CCC(=O)NNc1nc(-c2ccccc2)c2cc(Cl)ccc2n1	n	-44.2	n	n	x
COc1ccc(NC(=O)N2c3ccc(OC)cc3C(C)=CC2(C)C)cc1	n	n	n	n	n
Cc1nc(S/C(=C\c2ccc(-c3ccc(C(=O)O)c(Cl)c3)o2)C(=O)O)n[nH]1	x	-91	x	x	n
O=c1oc2c(CN3CCOCC3)c(O)ccc2c2c1CCC2	n	x	n	n	n
CN(C)S(=O)(=O)c1cc(NC(=O)CN2CCc3ccccc32)ccc1Cl	45	n	45	n	n
CC(C)Nc1nnc(SCC(=O)N2CCN(C(=O)c3ccco3)CC2)s1	n	x	n	n	x
O=C(CSc1n[nH]c(=O)[nH]c1=O)Nc1ccc2c(c1)C(=O)c1ccccc1C2=O	34	n	40	n	64
CC(=O)c1c(O)cc(O)cc1CC(=O)O	n	-29	n	n	n
O=C(CSc1nnc(C2CC2)n1-c1ccccc1)N1CCNC1=O	n	x	n	n	x
Clc1cccc(CSc2nc3ccncc3[nH]2)c1	n	-52	n	n	n
N#C[C@@H]1[C@@H]2C(=O)N(c3ccc4c(c3)OCCO4)C(=O)[C@@H]2C2c3ccccc3C=CN21 (some centres undefined)	33.7	n	n	30.8	n
CC(C)(C)[C@H]1COC(=O)[C@H](NC(=O)OCC2c3ccccc3-c3ccccc32)C/C=C\C[C@@H](CC(=O)N[C@H](CO)Cc2ccccc2)C(=O)N1	x	x	x	n	x
CCN(CC)C(=O)COC(=O)c1cc(-c2ccco2)nc2ccccc12	x	n	x	x	52
Cc1nc(N2CCN(Cc3ccccc3)CC2)c(C#N)c2c1COC(C)(C)C2	n	-34	n	n	n
COc1ccc([N+](=O)[O-])cc1NC(=S)NC(C)=O	n	n	n	n	n
O=C(NCc1ccc2c(c1)OCO2)c1cc(=O)[nH]c2ccccc12	n	n	n	n	n
CC1(C)Cc2c(cnn2-c2cccc(F)c2)C(NC(=O)CSc2ccccn2)C1 (centres undefined)	n	-44	n	n	x
Cc1ccc(SCc2cc(=O)n3ccsc3n2)c(C)c1	n	n	n	n	n
O=C(CSc1nnc(-c2ccncc2)n1CC1CCCO1)Nc1nccs1 (centres undefined)	n	n	n	47	n
CSc1nnc(SCC(=O)N(C)c2c(N)n(Cc3ccccc3)c(=O)[nH]c2=O)s1	n	n	n	n	x
Cc1ccc(S(=O)(=O)CCC(=O)OCc2nnc(-c3ccccc3)o2)cc1	x	x	x	n	x
COc1ccc(N=Cc2cc(Cc3ccccc3Cl)cc([N+](=O)[O-])c2O)cc1OC	n	n	n	n	104.2
Cc1nc(N=Nc2ccc(O)cc2)n[nH]1	n	-29	n	n	n
COCCN1CCn2c(nc3cc(NC(=O)NC4CCCCC4)ccc32)C1	33	x	n	n	n
SMILES	BCLXL inh	MEX-5 binding	MCL1-BIM inh	GLD-1 RNA inh	EBV gp42 block
COc1ccccc1NS(=O)(=O)c1cccc(C(=O)N/N=C2\CC(=O)CC(C)(C)C2)c1	n	n	n	59	n
O=C(Cn1cnc2scc(-c3cccc([N+](=O)[O-])c3)c2c1=O)NCc1ccco1	n	n	n	n	66.2
Nc1ccc(S(N)(=O)=O)cc1N	32.9	n	n	n	n
N#Cc1c(N)sc(=S)c2c1CCN(Cc1ccccc1)C2	144	x	174	n	84
COCCNC(=O)CCC(=O)NNc1nc2ccccc2c2nc(C)nn12	n	-44.7	n	n	n
O=C(O)c1ccc(-n2c(-c3cc(-c4ccco4)[nH]n3)n[nH]c2=S)cc1	n	-91.6	n	n	n
O=C(NCc1ccc(OC(F)(F)F)cc1)c1cccc2c1C(=O)c1ccc(N3CCC(Cc4ccccc4)CC3)cc1S2(=O)=O	x	x	x	122	x
CCn1c(COc2ccccc2C)nnc1SCC(=O)N1CCC(C)CC1	n	n	n	n	76.3
CCNC(=S)N(CCc1c(C)[nH]c2ccccc12)Cc1cc(OC)c(OC)c(OC)c1	n	n	n	n	n
CC(C)c1ccc(C2c3[nH]c4ccccc4c3C[C@H]3C(=O)N(c4ccccc4C(=O)N4CCC(C(=O)O)CC4)C(=O)N23)cc1 (some centres undefined)	n	n	n	n	x
CC(=O)[C@H]1[C@H](c2cccc(Cl)c2)C(C#N)(C#N)[C@@H]2c3ccccc3C=CN21	31.3	n	n	33.6	n
Cc1ccc(C)c(S(=O)(=O)N(C)C2CCS(=O)(=O)C2)c1 (centres undefined)	n	n	n	n	x

Source: PubChem BioAssay (several laboratories)
